Experiments:
Assay in all cases: log2 ratio of Biotin-Ahx-Ub-VS probe labelling (fragment/DMSO); higher = less target engagement (more negative = stronger competition), active = hit call of the paper (q ≤ 0.05, log2 ratio ≤ -1)
Settings in all cases: compound concentration: 200 uM; treatment time: 3 h
USP34 = USP34 (UniProt Q70CQ2)
Outline: (§1)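 The table lists average log2 ratios of fragment over vehicle, from an unpaired t-test on global-median-normalised Spectronaut label-free quantities. Proteins with ≥2 unique peptides were used. Samples were HEK293T lysate (495 µg) treated in triplicate with fragment at 200 µM or vehicle for 3 h, then with Biotin-Ahx-Ub-VS (0.5 µM final) for 1 h, with labelled DUBs NeutrAvidin-enriched and run by diaPASEF LC-MS/MS.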

USP36 = molecular target: T1, USP36 (UniProt Q9P275)
T1 sequence (whole entry): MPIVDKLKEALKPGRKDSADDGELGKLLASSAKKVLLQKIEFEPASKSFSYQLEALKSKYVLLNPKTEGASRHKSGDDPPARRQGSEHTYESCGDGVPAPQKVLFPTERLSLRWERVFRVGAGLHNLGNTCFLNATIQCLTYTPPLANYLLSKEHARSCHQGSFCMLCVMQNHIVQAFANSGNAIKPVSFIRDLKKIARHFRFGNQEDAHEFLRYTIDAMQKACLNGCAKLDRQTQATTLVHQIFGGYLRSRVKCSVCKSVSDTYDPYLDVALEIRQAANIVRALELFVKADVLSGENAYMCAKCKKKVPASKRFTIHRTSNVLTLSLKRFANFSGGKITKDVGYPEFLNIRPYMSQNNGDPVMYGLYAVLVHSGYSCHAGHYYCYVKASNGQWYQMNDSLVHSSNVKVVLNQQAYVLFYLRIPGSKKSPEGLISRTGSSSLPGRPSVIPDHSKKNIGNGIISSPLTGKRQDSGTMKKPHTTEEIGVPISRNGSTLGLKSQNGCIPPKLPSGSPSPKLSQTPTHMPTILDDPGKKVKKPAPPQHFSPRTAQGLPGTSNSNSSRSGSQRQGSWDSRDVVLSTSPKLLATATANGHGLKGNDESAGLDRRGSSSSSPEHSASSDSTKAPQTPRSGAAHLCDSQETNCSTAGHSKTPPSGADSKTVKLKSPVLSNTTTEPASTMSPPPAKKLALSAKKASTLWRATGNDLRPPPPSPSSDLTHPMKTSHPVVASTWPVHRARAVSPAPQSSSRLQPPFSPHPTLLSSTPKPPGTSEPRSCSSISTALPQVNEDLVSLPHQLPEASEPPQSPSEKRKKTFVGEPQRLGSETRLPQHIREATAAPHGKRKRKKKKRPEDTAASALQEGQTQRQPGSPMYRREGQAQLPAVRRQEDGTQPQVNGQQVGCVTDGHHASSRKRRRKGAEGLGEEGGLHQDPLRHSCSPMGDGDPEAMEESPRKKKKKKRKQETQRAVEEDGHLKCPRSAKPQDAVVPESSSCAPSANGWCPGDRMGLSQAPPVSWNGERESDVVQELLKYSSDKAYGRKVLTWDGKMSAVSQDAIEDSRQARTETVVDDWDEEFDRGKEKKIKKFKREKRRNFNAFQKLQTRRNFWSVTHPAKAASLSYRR
Outline: as §1

USP38 = molecular target: T2, USP38 (UniProt Q8NB14)
T2 sequence (whole entry): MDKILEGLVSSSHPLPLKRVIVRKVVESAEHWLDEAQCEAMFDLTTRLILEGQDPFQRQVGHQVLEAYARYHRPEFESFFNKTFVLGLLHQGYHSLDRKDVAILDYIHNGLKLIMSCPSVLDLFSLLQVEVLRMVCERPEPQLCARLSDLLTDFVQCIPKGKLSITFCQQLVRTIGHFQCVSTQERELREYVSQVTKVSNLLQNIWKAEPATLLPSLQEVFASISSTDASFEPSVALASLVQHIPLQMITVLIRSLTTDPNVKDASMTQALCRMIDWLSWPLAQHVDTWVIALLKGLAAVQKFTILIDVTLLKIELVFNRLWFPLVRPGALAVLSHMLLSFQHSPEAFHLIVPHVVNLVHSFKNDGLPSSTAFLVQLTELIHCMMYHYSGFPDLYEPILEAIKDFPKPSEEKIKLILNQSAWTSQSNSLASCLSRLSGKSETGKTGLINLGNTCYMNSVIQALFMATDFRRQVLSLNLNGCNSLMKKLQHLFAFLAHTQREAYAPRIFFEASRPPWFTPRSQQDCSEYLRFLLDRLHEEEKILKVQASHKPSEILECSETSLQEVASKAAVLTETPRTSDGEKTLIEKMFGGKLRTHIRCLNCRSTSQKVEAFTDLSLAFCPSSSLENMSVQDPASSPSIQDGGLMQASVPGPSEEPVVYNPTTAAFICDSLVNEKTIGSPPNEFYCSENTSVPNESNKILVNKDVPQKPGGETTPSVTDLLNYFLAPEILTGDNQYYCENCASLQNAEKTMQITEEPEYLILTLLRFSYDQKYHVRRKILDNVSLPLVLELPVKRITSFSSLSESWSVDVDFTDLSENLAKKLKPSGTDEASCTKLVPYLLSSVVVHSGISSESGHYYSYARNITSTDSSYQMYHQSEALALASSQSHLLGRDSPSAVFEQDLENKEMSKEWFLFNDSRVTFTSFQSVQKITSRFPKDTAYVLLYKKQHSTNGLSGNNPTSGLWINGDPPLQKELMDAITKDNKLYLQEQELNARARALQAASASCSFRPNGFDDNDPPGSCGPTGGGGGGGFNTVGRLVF
Outline: as §1

USP39 = molecular target: T3, USP39 (UniProt Q53GS9)
T3 sequence (whole entry): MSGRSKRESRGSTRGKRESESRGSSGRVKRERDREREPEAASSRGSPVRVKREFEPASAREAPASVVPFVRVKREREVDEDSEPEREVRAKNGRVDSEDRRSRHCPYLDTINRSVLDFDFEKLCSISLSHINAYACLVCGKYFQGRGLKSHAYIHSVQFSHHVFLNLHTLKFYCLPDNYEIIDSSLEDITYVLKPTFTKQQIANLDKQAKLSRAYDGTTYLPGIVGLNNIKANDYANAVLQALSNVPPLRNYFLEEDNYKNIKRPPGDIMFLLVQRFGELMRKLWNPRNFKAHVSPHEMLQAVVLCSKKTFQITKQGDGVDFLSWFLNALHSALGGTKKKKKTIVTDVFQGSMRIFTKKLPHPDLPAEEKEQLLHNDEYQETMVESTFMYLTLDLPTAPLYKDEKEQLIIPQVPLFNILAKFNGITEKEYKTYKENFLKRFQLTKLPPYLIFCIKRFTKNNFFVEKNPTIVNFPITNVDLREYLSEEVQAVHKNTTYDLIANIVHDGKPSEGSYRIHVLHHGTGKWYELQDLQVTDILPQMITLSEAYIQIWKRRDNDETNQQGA
Outline: as §1

USP4 = molecular target: T4, USP4 (UniProt Q13107)
T4 sequence (whole entry): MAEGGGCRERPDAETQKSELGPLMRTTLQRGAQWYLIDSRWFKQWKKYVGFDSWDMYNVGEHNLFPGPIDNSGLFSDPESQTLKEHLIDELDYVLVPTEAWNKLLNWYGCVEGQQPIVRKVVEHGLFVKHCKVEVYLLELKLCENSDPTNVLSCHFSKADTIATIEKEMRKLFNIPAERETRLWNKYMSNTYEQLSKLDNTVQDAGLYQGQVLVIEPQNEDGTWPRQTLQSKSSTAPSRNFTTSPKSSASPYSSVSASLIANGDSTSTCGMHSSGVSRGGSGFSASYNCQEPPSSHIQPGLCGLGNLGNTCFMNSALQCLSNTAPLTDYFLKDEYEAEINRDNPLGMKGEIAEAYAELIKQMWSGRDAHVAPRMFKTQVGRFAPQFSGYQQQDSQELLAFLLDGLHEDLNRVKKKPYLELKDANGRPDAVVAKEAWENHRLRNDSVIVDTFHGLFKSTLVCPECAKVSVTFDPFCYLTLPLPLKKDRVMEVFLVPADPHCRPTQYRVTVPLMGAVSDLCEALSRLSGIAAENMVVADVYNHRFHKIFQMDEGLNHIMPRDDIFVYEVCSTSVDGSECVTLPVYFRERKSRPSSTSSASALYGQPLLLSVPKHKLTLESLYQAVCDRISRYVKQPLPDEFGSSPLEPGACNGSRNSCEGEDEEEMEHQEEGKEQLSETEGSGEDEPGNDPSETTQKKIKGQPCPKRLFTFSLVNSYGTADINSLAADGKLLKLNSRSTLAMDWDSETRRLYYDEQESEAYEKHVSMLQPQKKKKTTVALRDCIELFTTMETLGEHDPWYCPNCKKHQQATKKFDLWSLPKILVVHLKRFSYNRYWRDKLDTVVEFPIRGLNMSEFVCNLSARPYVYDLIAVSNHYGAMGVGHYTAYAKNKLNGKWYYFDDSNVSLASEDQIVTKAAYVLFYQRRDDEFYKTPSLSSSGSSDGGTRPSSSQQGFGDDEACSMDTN
Outline: as §1

Measured: log2 ratio of Biotin-Ahx-Ub-VS probe labelling

Sequence of USP34 (Q70CQ2 whole entry, the tested form may be a part): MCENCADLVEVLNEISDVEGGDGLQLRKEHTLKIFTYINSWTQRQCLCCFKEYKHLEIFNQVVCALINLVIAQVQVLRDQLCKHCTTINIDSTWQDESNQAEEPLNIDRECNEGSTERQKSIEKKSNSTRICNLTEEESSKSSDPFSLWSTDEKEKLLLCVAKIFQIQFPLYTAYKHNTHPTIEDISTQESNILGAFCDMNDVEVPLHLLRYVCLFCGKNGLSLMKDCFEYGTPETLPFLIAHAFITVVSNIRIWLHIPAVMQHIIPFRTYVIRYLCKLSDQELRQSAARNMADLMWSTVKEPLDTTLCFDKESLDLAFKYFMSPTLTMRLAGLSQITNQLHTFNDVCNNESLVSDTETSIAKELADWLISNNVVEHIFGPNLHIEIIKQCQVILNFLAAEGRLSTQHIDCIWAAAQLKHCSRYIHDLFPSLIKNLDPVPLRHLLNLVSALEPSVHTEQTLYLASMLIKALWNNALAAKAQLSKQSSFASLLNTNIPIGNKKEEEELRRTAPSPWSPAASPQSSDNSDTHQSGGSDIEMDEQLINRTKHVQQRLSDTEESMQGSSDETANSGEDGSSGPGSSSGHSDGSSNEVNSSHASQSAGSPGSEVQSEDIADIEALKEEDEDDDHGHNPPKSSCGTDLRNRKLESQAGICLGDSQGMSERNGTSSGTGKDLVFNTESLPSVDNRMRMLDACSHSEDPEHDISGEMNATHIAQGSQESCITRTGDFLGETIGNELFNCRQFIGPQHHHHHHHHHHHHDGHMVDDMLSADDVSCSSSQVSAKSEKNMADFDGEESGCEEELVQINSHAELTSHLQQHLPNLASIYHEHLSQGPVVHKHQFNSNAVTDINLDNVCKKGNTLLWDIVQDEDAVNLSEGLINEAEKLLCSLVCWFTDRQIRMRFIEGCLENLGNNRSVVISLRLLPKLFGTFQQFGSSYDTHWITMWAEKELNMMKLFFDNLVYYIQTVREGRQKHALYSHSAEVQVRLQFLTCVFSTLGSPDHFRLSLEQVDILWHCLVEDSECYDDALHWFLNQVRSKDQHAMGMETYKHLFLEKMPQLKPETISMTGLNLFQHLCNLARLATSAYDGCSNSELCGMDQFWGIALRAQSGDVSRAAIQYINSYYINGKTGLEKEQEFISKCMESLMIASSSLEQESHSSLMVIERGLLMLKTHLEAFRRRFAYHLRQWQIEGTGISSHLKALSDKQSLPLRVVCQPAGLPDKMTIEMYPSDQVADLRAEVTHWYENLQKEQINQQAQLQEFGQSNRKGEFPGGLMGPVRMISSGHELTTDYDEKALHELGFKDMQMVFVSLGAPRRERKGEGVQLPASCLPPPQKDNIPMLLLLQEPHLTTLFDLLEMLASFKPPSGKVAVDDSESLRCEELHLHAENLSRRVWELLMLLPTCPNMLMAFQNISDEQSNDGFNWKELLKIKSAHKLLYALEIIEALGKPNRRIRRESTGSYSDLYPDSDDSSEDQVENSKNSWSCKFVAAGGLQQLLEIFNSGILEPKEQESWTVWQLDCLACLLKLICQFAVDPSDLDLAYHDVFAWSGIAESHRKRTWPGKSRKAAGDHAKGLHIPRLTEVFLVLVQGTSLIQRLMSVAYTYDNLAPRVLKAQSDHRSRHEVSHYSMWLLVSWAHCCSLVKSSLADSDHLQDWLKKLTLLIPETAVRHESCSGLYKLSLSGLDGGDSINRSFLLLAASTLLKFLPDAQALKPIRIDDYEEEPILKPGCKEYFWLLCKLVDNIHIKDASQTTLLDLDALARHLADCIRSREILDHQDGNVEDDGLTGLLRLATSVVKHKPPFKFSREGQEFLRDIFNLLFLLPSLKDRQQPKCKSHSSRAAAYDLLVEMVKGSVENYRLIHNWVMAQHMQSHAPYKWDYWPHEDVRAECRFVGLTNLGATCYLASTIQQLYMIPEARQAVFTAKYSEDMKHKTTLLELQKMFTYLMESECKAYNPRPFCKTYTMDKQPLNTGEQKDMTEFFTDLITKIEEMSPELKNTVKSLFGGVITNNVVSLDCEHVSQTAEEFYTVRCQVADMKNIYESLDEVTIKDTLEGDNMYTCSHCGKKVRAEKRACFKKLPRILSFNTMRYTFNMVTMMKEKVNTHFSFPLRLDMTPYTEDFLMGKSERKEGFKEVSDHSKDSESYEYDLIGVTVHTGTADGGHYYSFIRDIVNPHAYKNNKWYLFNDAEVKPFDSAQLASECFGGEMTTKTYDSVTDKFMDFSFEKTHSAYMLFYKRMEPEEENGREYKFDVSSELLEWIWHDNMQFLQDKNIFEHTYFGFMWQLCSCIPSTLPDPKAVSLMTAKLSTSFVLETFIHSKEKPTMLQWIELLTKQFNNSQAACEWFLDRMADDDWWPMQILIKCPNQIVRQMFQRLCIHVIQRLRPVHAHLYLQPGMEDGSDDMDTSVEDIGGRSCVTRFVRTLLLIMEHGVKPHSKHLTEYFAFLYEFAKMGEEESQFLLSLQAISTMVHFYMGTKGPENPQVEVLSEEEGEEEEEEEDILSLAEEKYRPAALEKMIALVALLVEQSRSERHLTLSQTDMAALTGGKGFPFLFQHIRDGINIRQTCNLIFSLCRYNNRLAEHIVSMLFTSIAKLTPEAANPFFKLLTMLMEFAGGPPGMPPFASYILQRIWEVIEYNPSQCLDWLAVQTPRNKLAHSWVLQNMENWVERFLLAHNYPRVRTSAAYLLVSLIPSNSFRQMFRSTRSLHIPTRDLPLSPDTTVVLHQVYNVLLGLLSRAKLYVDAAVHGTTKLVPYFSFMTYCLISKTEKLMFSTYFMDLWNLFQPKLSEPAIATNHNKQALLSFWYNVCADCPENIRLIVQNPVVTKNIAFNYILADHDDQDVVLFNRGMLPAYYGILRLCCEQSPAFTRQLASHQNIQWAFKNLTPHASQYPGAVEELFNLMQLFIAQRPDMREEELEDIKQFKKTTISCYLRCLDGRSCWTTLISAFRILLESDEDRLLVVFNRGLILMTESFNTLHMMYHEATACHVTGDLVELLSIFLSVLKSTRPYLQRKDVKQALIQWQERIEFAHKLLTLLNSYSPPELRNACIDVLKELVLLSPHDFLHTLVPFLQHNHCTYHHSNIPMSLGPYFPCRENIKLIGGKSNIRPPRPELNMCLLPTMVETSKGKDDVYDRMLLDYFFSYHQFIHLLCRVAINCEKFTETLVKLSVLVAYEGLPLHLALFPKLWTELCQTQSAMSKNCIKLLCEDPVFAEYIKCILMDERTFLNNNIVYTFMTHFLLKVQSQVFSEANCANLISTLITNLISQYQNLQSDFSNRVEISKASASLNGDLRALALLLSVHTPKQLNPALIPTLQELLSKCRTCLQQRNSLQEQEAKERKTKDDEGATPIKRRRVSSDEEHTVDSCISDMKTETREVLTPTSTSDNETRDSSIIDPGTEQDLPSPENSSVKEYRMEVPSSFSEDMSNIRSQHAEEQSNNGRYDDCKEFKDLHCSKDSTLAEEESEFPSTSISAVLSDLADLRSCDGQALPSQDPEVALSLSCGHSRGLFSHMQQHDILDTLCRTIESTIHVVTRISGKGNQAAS

O=C(CCl)NC(Cn1ccccc1=O)c1ccccc1 (stereo not given)
inactive: USP34 -0.106 | USP36 0.132 | USP38 -0.000312 | USP39 -0.0137 | USP4 -0.127
